Results filed as inconclusive are left out. The source made the active and inactive calls.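 Rule for the calls, unless noted: active = viability loss from added drug above about 55%, and viability with drug at most 40%, in both replicates (limit read from the data, passing the limit was not always enough); inconclusive = both conditions met in only one replicate; inactive = neither replicate meets both conditions.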
Tests used:
[1] = Her2 expression decrease, cell viability multiplex – SKBR3 breast tumor cells, AlphaScreen, ATP viability, primary screen (AID 461;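 active = Her2 level under about 52% in both replicate screens, with viability over 70% of control, limit read from the data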;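 for Her2 level: lower value means less Her2 protein in the cells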;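 for viability: percent of carrier control wells set as 100% viability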); conditions: SKBR3 Her2 protein level, 18-24 h, measured here: SKBR3 viability, ATP luminescence, at 10 µM
[2] = biological target: Receptor tyrosine-protein kinase erbB-2 (Homo sapiens) (UniProt P04626); test: as above; conditions: 18-24 h, at 10 µM, stronger effect = lower value
[3] = reduced viability of SK-BR-3 breast cancer cells – cell-based, 24 h, human, pilot screen (AID 572;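 active = viability at or below 10% of carrier control in both of two separate runs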;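 note: compound exposure lasted between 18 and 24 h rather than exactly 24 h; 100% = carrier-treated control wells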); conditions: SK-BR-3 viability, CellTiter-Glo luminescence, at 10 µM, stronger effect = lower value
[4] = HUVEC growth inhibition – cell-based, human, primary screen (AID 575;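 active = viability at or below 30% in both replicate assays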;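 note: 100% = median of untreated cell wells with 0.1% DMSO on each plate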); conditions: HUVEC proliferation, CellTiter-Glo luminescence, 72 h; at 10 µM; stronger effect = lower value
[5] = H69AR cell proliferation blockers – human, duplicate replicates, primary screen (AID 580;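 active = viability at or under a set limit in both replicates, limit being median viability minus 3 SD, cut at about 48% in these data, passing the limit was not always enough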;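 note: 100% = mean luminescence of untreated wells and 0% = no signal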); conditions: H69AR lung tumor cells viability, ATP luminescence, 72 h; at 10 µM; stronger effect = lower value
[6] = MRP1 drug-resistance reversers in H69AR cells – cell-based, doxorubicin co-treatment, pilot screen (AID 601); conditions: CellTiter-Glo, 72 h, at 10 µM; for differential viability (reversal): stronger effect = higher value
[7] = yeast transport mutant growth inhibition pilot in 384-well plates, post-Golgi transport modulator project (AID 636; in the data active = inhibition above about 31%); conditions: absorbance 615 nm, about 18 h, stronger effect = higher value
[8] = growth suppression of yeast trafficking mutant, preliminary HTS, modulators of trafficking downstream of Golgi apparatus project, 1536-format plate, OD 615 nm (AID 637; in the data active = inhibition above about 30%); conditions: yeast transport mutant growth, absorbance 615 nm, 18 h; stronger effect = higher value
[9] = S. cerevisiae growth inhibition in permissive medium (OD615), pilot counter-assay for S. cerevisiae lifespan shortening project, permissive growth control (AID 705;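 active = growth inhibition above 25% in both replicates, a cutoff set 3 SD above the mean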); conditions: OD615, 24 h, at 10 µM, stronger effect = higher value
[10] = S. cerevisiae growth inhibition in restrictive medium, OD615, pilot screen, restrictive growth control, yeast lifespan reduction project (AID 706;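 active = growth inhibition above a set limit, 3 SD over mean compound inhibition, in both replicates, cut at about 43% in these data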;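 note: modified DeaD lifespan yeast strain shifted to restrictive glucose medium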); conditions: OD615, 48 h, at 10 µM, stronger effect = higher value
[11] = doxorubicin toxicity protection in MRP-1 cells – H69AR cells, CellTiter-Glo, duplicate, MRP-1 activator project, pilot screen (AID 807;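 active = viability increase at or above a cutoff of the median across tested compounds plus 3 SD, cut at about 8.5% in these data, passing the limit was not always enough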;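 note: compound pretreatment 18-22 h then 72 h combined with doxorubicin; 0% = doxorubicin alone and 100% = vehicle without doxorubicin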); conditions: H69AR viability with doxorubicin, CellTiter-Glo luminescence; at 10 µM; stronger effect = higher value
[12] = viability of HCT116 without oncogenic beta-catenin – human colon tumor cells, pilot screen (AID 823;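 active = cell viability at or below a set limit in both duplicate runs, the limit being the all-compound median minus 4 SD, cut at about 23% in these data, passing the limit was not always enough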;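 note: 0% = wells killed by 20 µM Hyamine and 100% = untreated DMSO cell wells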); conditions: HCT116 beta-catenin knockout viability, CellTiter-Glo, 60 h; at 10 µM; stronger effect = lower value
[13] = viability of PTEN-null HCT116 cells – cell-based, HCT116 clonal line, CellTiter-Glo, pilot screen (AID 824;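 active = viability at or below 27.92% in each of two runs, the all-compound median minus 4 SD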;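 note: 0% = 20 µM Hyamine control and 100% = vehicle cell control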); conditions: HCT116 PTEN-deleted viability, 60 h, at 10 µM, stronger effect = lower value
[14] = RAM pathway blockade in budding yeast – dse1pr::URA3 reporter, 5-FOA selection, pilot screen (AID 869;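 active = inhibition over a set limit, the all-compound mean plus 3 SD, in both replicate runs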;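 note: 0% = DMSO wells with no growth and 100% = 10 µM 1-NA-PP1 with full growth; RAM network block rescues cells from 5-FOA so hits raise OD615 growth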); conditions: S. cerevisiae dse1pr::URA3 5-FOA growth, OD615, 2 d; at 10 µM; stronger effect = higher value; strain carries analog-sensitive mutant Cbk1 kinase
[15] = RAM signaling pathway blockade in yeast – S. cerevisiae, Pdr1DBD-CYC8 efflux-inhibited sensitized strain, primary screen (AID 1298;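 active = RAM network inhibition above 8.4% in each of two replicates, 3 SD over the compound average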;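 note: 0% = DMSO untreated cells without growth and 100% = 10 µM 1-NA-PP1 full growth; higher means more yeast growth rescued from 5-FOA killing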); conditions: S. cerevisiae cbk1-as DSE1-URA3 strain, 5-FOA growth OD615, 2 d; at 50 µM; stronger effect = higher value
[16] = H69AR cells + 2 uM doxorubicin, measured here: viability with 2 uM doxorubicin, stronger effect = lower value
[17] = H69AR cells, compound alone cytotoxicity

Receptor tyrosine-protein kinase erbB-2 (Homo sapiens), sequence (P04626 whole entry, looked up): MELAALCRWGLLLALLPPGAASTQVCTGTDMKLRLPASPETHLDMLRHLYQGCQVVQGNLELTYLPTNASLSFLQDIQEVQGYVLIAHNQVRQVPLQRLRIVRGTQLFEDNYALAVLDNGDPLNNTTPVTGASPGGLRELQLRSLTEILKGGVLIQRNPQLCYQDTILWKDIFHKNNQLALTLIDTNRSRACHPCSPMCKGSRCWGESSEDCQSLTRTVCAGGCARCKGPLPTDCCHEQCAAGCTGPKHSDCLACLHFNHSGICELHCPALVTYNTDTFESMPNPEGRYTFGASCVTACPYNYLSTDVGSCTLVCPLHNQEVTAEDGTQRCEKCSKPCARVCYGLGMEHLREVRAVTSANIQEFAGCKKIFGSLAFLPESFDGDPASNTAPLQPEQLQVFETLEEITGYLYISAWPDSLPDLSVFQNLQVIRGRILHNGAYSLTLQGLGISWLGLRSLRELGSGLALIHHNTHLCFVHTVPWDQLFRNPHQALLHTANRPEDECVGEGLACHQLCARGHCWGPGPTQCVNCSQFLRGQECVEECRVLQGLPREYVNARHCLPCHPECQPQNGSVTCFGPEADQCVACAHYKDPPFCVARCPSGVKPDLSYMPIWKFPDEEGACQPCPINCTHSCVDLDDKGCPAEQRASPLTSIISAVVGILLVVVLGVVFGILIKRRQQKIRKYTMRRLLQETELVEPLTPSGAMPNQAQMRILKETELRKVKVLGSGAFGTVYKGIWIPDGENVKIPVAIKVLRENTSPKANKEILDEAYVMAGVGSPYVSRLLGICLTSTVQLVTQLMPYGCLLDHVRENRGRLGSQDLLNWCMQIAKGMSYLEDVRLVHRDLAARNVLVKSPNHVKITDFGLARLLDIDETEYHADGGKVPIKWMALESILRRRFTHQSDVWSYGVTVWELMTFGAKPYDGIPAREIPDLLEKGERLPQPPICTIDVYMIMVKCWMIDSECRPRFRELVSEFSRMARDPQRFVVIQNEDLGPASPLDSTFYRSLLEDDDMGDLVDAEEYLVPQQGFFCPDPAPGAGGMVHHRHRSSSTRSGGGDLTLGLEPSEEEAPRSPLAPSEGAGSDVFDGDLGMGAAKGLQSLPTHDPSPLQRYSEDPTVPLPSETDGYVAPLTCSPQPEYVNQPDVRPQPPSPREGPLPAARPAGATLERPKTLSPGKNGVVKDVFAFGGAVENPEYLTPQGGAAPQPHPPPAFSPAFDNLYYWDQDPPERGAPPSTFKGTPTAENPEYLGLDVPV

SMILES | viability [1] [%] | Her2 level [2] | viability [3] | viability [4] | viability [5] | differential viability (reversal) ([6]; H69AR cells + 2 uM doxorubicin) | viability [6, 16] [%] | viability [6, 17] [%] | inhibition [7] | inhibition [8] | growth inhibition [9] | growth inhibition [10] | viability increase [11] | viability [12] | viability [13] | inhibition [14] | RAM network inhibition [15]
CCOC(=O)N1CCN(C(=O)c2ccc3nc4ccsc4c(=O)n3c2)CC1 | 97.5 | 102% (inactive) | 97.5% (inactive) | 87.2% (inactive) | 89.4% (inactive) | -1.36% (inactive) | 90.8 | 89.4 | -7.87% (inactive) | -6.39% (inactive) | 5.57% (inactive) | 7.09% (inactive) | -4.18% (inactive) | 101% (inactive) | 101% (inactive) | 0.335% (inactive) | -0.16% (inactive)
Cc1n[nH]c(C)c1N1C(=O)c2cccc3cc(Br)cc(c23)C1=O | 74.5 | 79% (inactive) | 74.5% (inactive) | 85.5% (inactive) | 81.1% (inactive) | -1.29% (inactive) | 82.4 | 81.1 | 0.26% (inactive) | -4% (inactive) | -11.5% (inactive) | -11.6% (inactive) | -2.41% (inactive) | 107% (inactive) | 101% (inactive) | 3.01% (inactive) | 4.68% (inactive)
CCOC(=O)N1CCC(NC(=O)c2cc(C(=O)NC3CCCC3)ccc2CO)CC1 | 97.5 | 104% (inactive) | 97.5% (inactive) | 97.4% (inactive) | 92.8% (inactive) | 5.52% (inactive) | 87.3 | 92.8 | -6.8% (inactive) | 6% (inactive) | 3.62% (inactive) | -3.18% (inactive) | -0.72% (inactive) | 92.1% (inactive) | 90.2% (inactive) | 1.87% (inactive) | 1.13% (inactive)
Cc1c(C)n(C)c2ccc(C(=O)NCc3cccs3)cc12 | 93.5 | 87.5% (inactive) | 93.5% (inactive) | 95.7% (inactive) | 90.7% (inactive) | 16.1% (inactive) | 74.6 | 90.7 | -2.8% (inactive) | -4.59% (inactive) | -23.4% (inactive) | 1.59% (inactive) | 3.39% (inactive) | 97.5% (inactive) | 96.8% (inactive) | 1.61% (inactive) | 0% (inactive)
COc1ccc(C2CC(c3ccc(OC)cc3)n3nc(N)nc3N2)cc1 (stereo not drawn) | 97.5 | 98% (inactive) | 97.5% (inactive) | 88% (inactive) | 82.2% (inactive) | -2.91% (inactive) | 85.1 | 82.2 | 0.77% (inactive) | 0.17% (inactive) | 7.76% (inactive) | 16.3% (inactive) | 0.09% (inactive) | 105% (inactive) | 98.1% (inactive) | 1.62% (inactive) | 3.07% (inactive)
CCOC(=O)c1ccc2[nH]c3c(c2c1)CN(C)CC3 | 94 | 87.5% (inactive) | 94% (inactive) | 86.6% (inactive) | 93.7% (inactive) | 7.91% (inactive) | 85.8 | 93.7 | -4.27% (inactive) | -0.83% (inactive) | -4.7% (inactive) | 10.1% (inactive) | 0.26% (inactive) | 44% (inactive) | 56.9% (inactive) | 0.51% (inactive) | 0.47% (inactive)
CCn1cc(SCC(=O)NCC2CCCO2)c2ccccc21 (stereo not drawn) | 88 | 93.5% (inactive) | 88% (inactive) | 102% (inactive) | 85.5% (inactive) | -9.37% (inactive) | 94.9 | 85.5 | -4.67% (inactive) | -0.5% (inactive) | 4.53% (inactive) | -6.71% (inactive) | -1.64% (inactive) | 94.8% (inactive) | 99.9% (inactive) | 1.44% (inactive) | 4.96% (inactive)
O=C(Nc1nnc(-c2ccc(Cl)cc2)o1)C1CCCCC1 | 87.5 | 99% (inactive) | 87.5% (inactive) | 67% (inactive) | 69.2% (inactive) | -17.3% (inactive) | 86.5 | 69.2 | -7.2% (inactive) | -2.33% (inactive) | 4.85% (inactive) | 8.62% (inactive) | -1.38% (inactive) | 54.2% (inactive) | 58.2% (inactive) | 1.51% (inactive) | 1.36% (inactive)
CCOC(=O)N1CCC(N2C(=O)c3ccccc3C2Nc2cc(Cl)c(OC)cc2OC)CC1 (stereo not drawn) | 92.5 | 114% (inactive) | 92.5% (inactive) | 91.6% (inactive) | 78.2% (inactive) | 14% (inactive) | 64.2 | 78.2 | -4.8% (inactive) | 0.83% (inactive) | 3.33% (inactive) | 4.05% (inactive) | -4.45% (inactive) | 77.8% (inactive) | 76% (inactive) | 0.285% (inactive) | 3.54% (inactive)
